Bioassay records (PubChem BioAssay)
AmpC inh no detg = qHTS Inhibitors of AmpC Beta-Lactamase (assay without detergent); hit rate 0.52% among 330,000; P00811; AID 485341, 2010; Potency, µM (highest dose often 57.1 µM), for the others: at the highest dose activity change, negative = inhibition, most hits filed as inhibitors; AmpC nitrocefin hydrolysis, absorbance 480 nm, 0.0001% Triton;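 further: plate controls were no compound for no effect and no enzyme for full effect; nearly all actives have a fitted effect of over 20% in size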
Target sequence (P00811 whole entry, looked up): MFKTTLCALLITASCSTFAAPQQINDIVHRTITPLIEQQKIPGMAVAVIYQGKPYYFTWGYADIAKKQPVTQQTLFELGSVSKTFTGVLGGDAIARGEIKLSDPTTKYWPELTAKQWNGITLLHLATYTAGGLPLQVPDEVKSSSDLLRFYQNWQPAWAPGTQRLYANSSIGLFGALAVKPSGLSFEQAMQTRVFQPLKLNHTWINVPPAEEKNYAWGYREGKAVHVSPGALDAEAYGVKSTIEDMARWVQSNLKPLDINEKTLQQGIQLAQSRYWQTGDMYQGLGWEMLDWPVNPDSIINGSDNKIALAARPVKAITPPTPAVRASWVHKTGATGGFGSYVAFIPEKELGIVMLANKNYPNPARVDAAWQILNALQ
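AmpC (5.3 nM in the dispensed reagent) in 20 mM phosphate pH 7.0 with 0.01% (detergent screen) or 0.0001% Triton X-100 was preincubated with compounds for 15 min at room temperature. Nitrocefin was then added from an 800 uM solution, and hydrolysis was followed at 480 nm.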
Pf growth 96h = Primary qHTS for delayed death inhibitors of the malarial parasite plastid, 96 hour incubation; Potency, µM (series often up to 28.7 µM), for the others: at the top dose activity change, negative = inhibition, hits mostly inhibitors; hit rate 6.9% among 320,000; P. falciparum luciferase reporter growth, 96 h
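Two-generation exposure (96 h) targets delayed-death phenotype. Reporter parasites carrying integrated firefly luciferase, in red cells at 2% hematocrit and 0.05% parasitemia final, kept at 37 C, 5% CO2; luminescence loss indicates inhibition.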
AmpC inh detg = qHTS Inhibitors of AmpC Beta-Lactamase (assay with detergent) | P00811 | AmpC hydrolysis of nitrocefin, absorbance 480 nm, 0.01% Triton | Potency, µM (highest dose often 114 µM), inactives show top-dose activity change, negative = inhibition, hits mostly inhibitors | hit rate 0.041% among 370,000;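 further: 0% = no-compound wells and -100% = no-enzyme wells; nearly all actives have a fitted effect of over 25% in size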
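AmpC (5.3 nM in the dispensed reagent) in 20 mM phosphate pH 7.0 with 0.01% (detergent screen) or 0.0001% Triton X-100 was preincubated with compounds for 15 min at room temperature. Nitrocefin was then added from an 800 uM solution, and hydrolysis was followed at 480 nm.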
AMA1 RON2 block = qHTS for Inhibitors of AMA1-RON; Towards Development of Antimalarial Drug Lead: Primary Screen. AID 720542, 2013. AlphaScreen AMA1-biotinylated RON2 peptide binding. Plasmodium falciparum AMA1 (3D7) - RON2 peptide interaction. hit rate 0.2% among 360,000. Potency, µM (top dose mostly 58.2 µM), for the others: at the highest dose activity change, negative = inhibition, actives largely listed as inhibitors;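 further: 0% = vehicle wells and -100% = peptide control; nearly all actives have a fitted effect of over 45% in size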
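AMA1 (3D7) with his tag at 25 nM final met compounds first, then biotinylated RON2 peptide at 25 nM; detection used donor plus acceptor beads, 10 µg/mL apiece, read by AlphaScreen after 30 min at room temperature.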
HCV inh = qHTS Assay for Inhibitors of Hepatitis C Virus (HCV); Huh7.5.1 HCVcc-Cre infection, luciferase reporter, 44 h; Potency, µM (top dose mostly 41.8 µM), for inactives: at the top dose activity change, negative = inhibition, actives largely listed as inhibitors; hit rate 3.4% among 340,000
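Seed cells (1,000/well) for 4 h; treat with compound and infect with HCVcc-Cre, moi about 0.5. Incubate 44 h, then detect luciferase activity.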
Pf growth 48h = Primary qHTS for delayed death inhibitors of the malarial parasite plastid, 48 hour incubation; P. falciparum luciferase growth in erythrocytes, 48 h; Potency, µM (top dose mostly 28.7 µM), without a hit: at the highest dose activity change, negative = inhibition, most hits filed as inhibitors; hit rate 5.9% among 310,000; AID 504832, 2011
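Luciferase-expressing P. falciparum in infected erythrocytes (2% hematocrit, 0.1% parasitemia final) in RPMI 1640/0.5% Albumax were exposed to compound for 48 hours at 37 C, 5% CO2; growth read as luminescence.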
An asterisk follows results filed as active; ? = inconclusive; · = no result shown; [ ] = another dose, or the depositor's remark. Compounds with a hit are over-represented: about 11% of the library has one in this group of screens. The call rests on the fitted dose curve; in most records, active means well fitted curve in the direction sought with a large enough effect; inconclusive means small, poorly fitted or top-dose-only effect, or another doubt; inactive means no such curve, though single readings can be large; an effect the other way counts as inactive or inconclusive. Unless noted, on the % scale 0 is the no-effect control and ±100 the full control effect; potency means the concentration at half of the fitted maximal effect.

SMILES	AmpC inh no detg	Pf growth 96h	AmpC inh detg	AMA1 RON2 block	HCV inh	Pf growth 48h
CCOCCCn1c(SCC(=O)Nc2ccc(F)cc2)nc2c(sc3ccccc32)c1=O	·	·	1%	·	·	·
Cc1ccc(NC(=O)CCC(=O)N/N=C/c2ccc([N+](=O)[O-])o2)cc1C	-15%	1.9µM*	3%	48%	?	7.4µM*
COC(=O)c1ccc2c(c1)N(CC(=O)Nc1ccc(C)cc1Cl)C(=O)c1ccccc1S2	·	·	-2%	·	·	·
O=C(NCCN1CCc2ccccc2C1)Nc1ccc(F)cc1	-26%	-2%	-21%	-16%	-2%	-15%
Cc1nn(-c2cccc(Cl)c2)c2nc(-c3ccncc3)cc(C(=O)N3CCOCC3)c12	28%	6.6µM*	-6%	-16%	7.9µM*	?
COC(=O)[C@]1(Cc2ccccc2)N[C@H](c2ccc(-c3ccc4c(c3)OCO4)cc2)[C@@H]2C(=O)N(C)C(=O)[C@@H]21	-9%	?	-10%	3%	-2%	?
CCSc1nnc(-c2ccc(Cl)cc2)c2ccccc12	12%	0.093µM*	?	-15%	-24%	?
c1ccc2c(c1)[nH]c1c(N3CCOCC3)ncnc12	-20%	0%	-4%	12%	?	?
COc1ccc(OC)c(CCNC(=O)CCn2c(=O)c3cccn3c3cccnc32)c1	·	·	20%	·	·	·
CC(=O)N(c1ccccc1)c1nc(C)cc(C)c1C#N	-5%	3%	-1%	-1%	21%	-2%
CC(=O)c1cn(CCOc2ccccc2C)c2ccccc12	27%	0%	?	5%	0.79µM*	3.3µM*
Cc1ccc(S(=O)(=O)Cn2nnnc2C(C(C)C)N2CCN(Cc3ccco3)CC2)cc1 (centres undefined)	38%	10%	?	4%	13%	10µM*
O=[N+]([O-])c1ccc(Cl)cc1Sc1nc2ccccc2o1	-19%	8%	-13%	?	?	8.3µM*
O=C(CSCc1ccc(Cl)cc1)Nc1ccc2c(c1)OCO2	-18%	12µM*	-13%	18%	4%	-18%
O=C(Nc1cc(S(=O)(=O)Nc2ccc(Cl)cc2)ccc1O)c1ccc(S(=O)(=O)N2CCCCCC2)cc1	?	0%	-6%	-24%	?	-24%
CC(C)OC(=O)c1cc(C(=O)c2cc(F)ccc2O)coc1=N	-25%	?	1%	5%	-10%	·
CCOc1ccccc1NC(=S)Nc1ncccc1C	-29%	91%	-7%	-4%	6.3µM*	5%
COc1ccc(CNC(=O)c2ccc(Cn3nc(C)cc3C)o2)cc1	6%	1.5µM*	?	-2%	1%	3%
CCOC(=O)C1CCCN(C(=O)c2cccc(S(=O)(=O)N(C)c3ccc(OC)cc3)c2)C1 (centres undefined)	120%	51%	-4%	30%	15%	?
Cc1nn(CC(=O)NCCCN2CCCCC2)c(=O)c2cc(-c3ccccc3)nn12	-13%	4.1µM*	?	-6%	-17%	17%
Cc1onc(-c2c(Cl)cccc2Cl)c1C(=O)Nc1ccc2c(c1)OCCO2	-15%	76%	-19%	-3%	?	?
COc1ccc(-c2noc(C3CCCN(C(=O)c4ccccc4C)C3)n2)cc1 (centres undefined)	76%	?	-15%	10%	32µM*	?
CCCCSc1nc2sc3c(c2c(=O)n1-c1ccc(OC)cc1)CCN(C)C3	239%	?	10%	-9%	-24%	9.3µM*
